Test results from PubChem BioAssay AID504607 (Sanford-Burnham Center for Chemical Genomics, 2011).
The whole screen tested about 6,200 compounds, of which about 4,800 (77%) were called active.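 How the source made its calls: active means mean inhibition at 8 µM reaching about 37%, which flags the compound as non-specific (limit read from the data); inactive means the rest.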 The set was probably picked from earlier hits. Only a sample is shown.

assay: full-length luciferase signal inhibition, confirmation, counter-screen for Mdm2/MdmX interaction inhibitor project, cell-based, single concentration, SaOS-2 (AID 504607); settings: SaOS-2 full-length luciferase counterscreen, luminescence; at 8 µM; hits give high values;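 further: p53-null SaOS-2 cells with luciferase driven by a doxycycline-inducible promoter; compound on cells about two nights before reading with doxycycline added after day one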

Row | Structure (SMILES) | inhibition
1 | CCCC(O)(CCC)C(=O)NN(C(=O)CCl)c1cccc(C)c1 | 23.7% (inactive)
2 | CC(C)(C)CC(C)(C)NCC(O)COCCOc1ccc(Br)cc1 (stereo not drawn) | 62.6% (active)
3 | Cc1nnnn1/C(=C\c1ccccc1)C(=O)OCC(=O)N1CC2(C)CC1CC(C)(C)C2 (stereo not drawn) | 53.4% (active)
4 | COc1ccc(NC(=O)c2cc(-c3cc(OC)c(OC)c(OC)c3)nc3ccccc23)c(OC)c1 | 58.2% (active)
5 | C=CCn1c(SCc2c(C)noc2C)nc2sc3c(c2c1=O)CCC(C)C3 (stereo not drawn) | 52.9% (active)
6 | COC(=O)Cc1[nH]n(-c2nc3ccccc3s2)c(=O)c1C(C)=Nc1ccc(OC)cc1 | 26.2% (inactive)
7 | COc1c(C)c2c(c(O)c1C/C=C(\C)CCC(=O)O)C(=O)OC2 | 22.9% (inactive)
8 | COc1ccc(OC)c(C2C3=C(N=c4s/c(=C\c5cccc(O)c5)c(=O)n42)c2ccccc2CC3)c1 (stereo not drawn) | 41.8% (active)
9 | COc1cccc2cc(C(N)=O)/c(=N\NC(=O)c3ccccc3)oc12 | 137% (active)
10 | COCCCNc1nc2c(-c3cccc(C)c3)nnn2c2ccc(Cl)cc12 | 54.2% (active)
11 | O=C(Nc1ccc(C(=O)N2CCOCC2)cc1)Nc1cccc(C(F)(F)F)c1 | 49.8% (active)
12 | CCOC(=O)c1c(-c2ccc(C)cc2C)csc1NC(=O)CSc1nnnn1C | 73.6% (active)
13 | CC1(C)CCSC(/C=C/c2ccccc2)=N1 | 30.5% (inactive)
14 | COc1ccc(-c2cn[nH]c2-c2ccc(OC)cc2)cc1 | 35.1% (inactive)
15 | Cc1ccccc1NC(=O)CSc1nc2ccc(Nc3nc(N4CCOCC4)nc(N4CCOCC4)n3)cc2s1 | 81.4% (active)
16 | CCN(CC)c1ccc(/C=N/Nc2nc(C)cc(C)n2)c(O)c1 | 38.6% (active)
17 | Cc1cccc(-n2ncc(Cl)c(Cl)c2=O)c1 | 0.23% (inactive)
18 | O=C(/C(=C/c1cccc(Cl)c1)c1nc2ccccc2[nH]1)c1ccccc1 | 97.6% (active)
19 | Cc1cccc2sc(N(CCCN(C)C)C(=O)CCS(=O)(=O)c3ccccc3)nc12 | 14.4% (inactive)
20 | CC(=O)/C(=N\Nc1ccc(Cl)cc1Cl)Sc1cccc2cccnc12 | 19.1% (inactive)
21 | O=C(Nc1ccc2ccccc2c1)Nc1ccc2snnc2c1 | 44.4% (active)
22 | COc1cccc(NC(=O)[C@H](Cc2c[nH]c3ccccc23)NC(=O)[C@@H]2Cc3ccccc3CN2)c1 | 53.2% (active)

Row | Structure (SMILES) | inhibition
23 | CC(=O)c1ccc(Oc2cc(C)nc(-n3nc(C)cc3C)n2)cc1 | 78.7% (active)
24 | Cn1cc(/C=C/c2nc3ccccc3c(=O)n2-c2cccc([N+](=O)[O-])c2)c2ccccc21 | 90.7% (active)
25 | CSc1nc(N(C)NC(=O)c2cccc(C)c2)c2ccccc2n1 | 135% (active)
26 | CCc1ccc(CNC(=O)C2CCN(c3nnc(C)c4c(C)n(-c5ccc(C)cc5)nc34)CC2)cc1 | 23.7% (inactive)
27 | CNC[C@H](CC1CCCCC1)NC[C@H](NCCC1CCCC1)[C@H](C)O | 30.2% (inactive)
28 | CN(c1ccc2nc3ccccc3c(=O)n2n1)C1CCCCC1 | 27.7% (inactive)
29 | COc1ccccc1-n1nnnc1S(=O)(=O)Cc1ccc(Cl)cc1 | 52.1% (active)
30 | COC(=O)c1c(NC(=O)COc2ccc(Cl)cc2Cl)sc2c1CC(C)(C)NC2(C)C | 3.07% (inactive)
31 | Cc1ccc(-c2cn3cc(C)ccc3n2)cc1 | 29% (inactive)
32 | COc1cccc(CNCCc2c[nH]c3ccccc23)c1OCc1ccccc1F | 42% (active)
33 | COc1cccc(/C=N/Nc2cc(C)nc(-c3ccccc3O)n2)c1O | 55.6% (active)
34 | Oc1c(CN2CCCC2)cc(COCc2ccccc2)c2cccnc12 | 32.2% (inactive)
35 | Cc1cccc(NC(=O)Nc2cccc(Oc3c(F)c(F)c(F)c(F)c3F)c2)c1 | 32.5% (inactive)
36 | CCN1CCN(CCNC(=O)c2ccc(/C=C3/Sc4ccccc4N(Cc4cccc(C)c4)C3=O)cc2)CC1 | 27.6% (inactive)
37 | NC(N)=N/N=C/c1ccc(OCc2ccc(Cl)cc2Cl)cc1 | 50.2% (active)
38 | COc1ccc2sc(-c3ccc(S(C)(=O)=O)cc3)c(C#Cc3cncn3C)c2c1 | 44.8% (active)
39 | O=S(=O)([N-]c1nc2ccccc2nc1-[n+]1ccc(Cc2ccccc2)cc1)c1ccc(Br)s1 | 56.5% (active)
40 | Oc1ccc(/C=N/Nc2nc(-c3ccccc3F)nc3ccccc23)c(O)c1 | 31% (inactive)
41 | Cc1ccc(-c2csc(NC3OC(=O)c4ccccc43)n2)cc1 (stereo not drawn) | 23.7% (inactive)
42 | COc1cccc(-c2sc3ccc(OC)cc3c2-c2ccc(OCCN3CCCCC3)cc2)c1 | 32.7% (inactive)
43 | Cn1c(C(=O)NCCCN2CCN(c3cccc(Cl)c3)CC2)cc2c(=O)n(C)c3ccccc3c21 | 61.5% (active)
